Results from PubChem BioAssay AID1259343 (VanderVen Lab, College of Veterinary Medicine, Cornell …, 2017).
The whole screen tested about 6,200 compounds, of which about 2,900 (47%) were called active. Rule as the data show it: active = inhibition above about 50%; inactive = the rest. So high a share suggests a set chosen from earlier hits. Some of the results follow.

Assay: Mycobacterium tuberculosis growth inhibition, primary screen (AID 1259343)
Details: inhibition: at 10 µM, active compounds read high; outcome: 10 uM

SMILES | inhibition
Cn1ccsc1=NC(=O)CCN1c2ccccc2Sc2ccccc21 | -5.61% (inactive)
Cc1cccc2cc(C(=O)N3C[C@H]4CC=CC[C@H]4C3)oc12 | 72.4% (active)
COc1cccc(OCCCOc2ccc(/C=C3\C(=N)N4N=CSC4=NC3=O)cc2)c1 | 88.5% (active)
O=C(O)c1cccnc1Nc1ccc(Cl)c(Cl)c1 | 63.9% (active)
COc1cc(CNCCO)cc(Cl)c1OCc1ccc(Cl)cc1Cl | 83% (active)
CN=c1scc(-c2ccc(OC)cc2)n1N=Cc1cc(Br)c(O)c(OC)c1 | 97.6% (active)
Clc1cccc(CN2CCCC(Nc3ccccc3)C2)c1 (stereo unspecified) | 59.2% (active)
OCC1(CCOc2ccccc2)CCN(Cc2cc3ccccc3o2)CC1 | 28.8% (inactive)
CCCCc1ccc(Nc2nnc(SCC(=O)NCC)s2)cc1 | 83.3% (active)
O=c1c(O)c(-c2ccc(O)c(O)c2)oc2cc(O)cc(O)c12 | 36.4% (inactive)
CCOc1ccc(OCCCOc2ccccc2Br)cc1 | 95.2% (active)
O=C1/C(=C/c2cc3ccccc3o2)Oc2cc(O)ccc21 | 3.03% (inactive)
O=C(Cc1cccs1)Nc1ncc(Cc2ccc(F)c(F)c2)s1 | 44.8% (inactive)
COc1ccc(N2C(=O)C3N=NN(Cc4ccccc4)C3C2=O)cc1Cl (stereo unspecified) | 20.8% (inactive)
CCc1c(C)nc(-n2nc(C)cc2NC(=O)c2cc(OC)cc(OC)c2)[nH]c1=O | 101% (active)
CC(C)CC(=O)Nc1nnc(C(C)(C)C)s1 | 17.4% (inactive)
CCCCOc1cccc2c1CCN(CC)C2=O | -1.17% (inactive)
O=C(Nc1ccc(CNS(=O)(=O)c2c(Cl)cccc2Cl)cc1)C1CC1 | 27.6% (inactive)
COc1ccc(Oc2ccc(C(=O)NCCN3CCNC3=O)cc2)cc1 | 73.9% (active)
Cc1ccc(Sc2ccc(C(=O)NC3CC3)cn2)cc1 | 11.2% (inactive)
CCCCn1nc(C)c(C(=O)Nc2cc(C)ccc2F)c1Cl | 60.1% (active)
Oc1cc(-c2cccc3c2Sc2ccccc2S3)cc2c1OCCNC2 | 22% (inactive)

SMILES | inhibition
CN(C)Cc1nc(Cl)c2c3c(sc2n1)CCCCC3 | 69.8% (active)
CCn1nnc2c(=O)n(CC(=O)c3ccc(OC)cc3)cnc21 | 77.2% (active)
CCOc1cccc(-c2cnc(NC(C)=O)cn2)c1 | 23.7% (inactive)
Cc1ccc(NC(=O)C(C)OC(=O)c2cccc(C)c2C)cc1 (stereo unspecified) | 18.8% (inactive)
CCCn1c(C2CCCCC2)nc2c(c(=O)c3ccccc3n2C)c1=O | 12.9% (inactive)
Brc1cccc(N2CCC(CNc3ncccn3)C2)c1 (stereo unspecified) | 90.2% (active)
COc1cccc(C(=O)Nc2cc(-c3cccs3)nn2-c2nc(C)c(C)c(=O)[nH]2)c1OC | -24.6% (inactive)
O=c1c(Oc2ccc(Cl)cc2)coc2cc(O)ccc12 | 33.2% (inactive)
CNc1nc(C)c(C(=O)c2ccc(C)cc2)s1 | 86.1% (active)
COc1cccc2c1CCCC2CCCN1CCN(C2CCCCC2)CC1 (stereo unspecified) | 98.3% (active)
CNS(=O)(=O)c1ccc(C(=O)Nc2ccc(C)c(C)c2)o1 | -15.4% (inactive)
CCOc1ccc(Nc2cncc(Cl)n2)cc1 | 72.5% (active)
NC1=NC(=O)C(CC(=O)Nc2ccc(SC(F)(F)C(F)(F)C(F)(F)F)cc2)S1 (stereo unspecified) | 35.5% (inactive)
COc1cccc(-c2ccccc2NC(=O)C2CCN(CC3CC=CCC3)CC2)c1 (stereo unspecified) | 84% (active)
Cc1ccc(NC(=O)NC(=O)CN(Cc2ccco2)C2CC2)cc1C | -3.72% (inactive)
CC(C)C(=O)Nc1sc2c(c1-c1nc3ccccc3s1)CCN(C)C2 | 85.9% (active)
CCCc1cc(=O)[nH]c(-n2nc(C)cc2NC(=O)/C=C/c2cc(OC)c(OC)c(OC)c2)n1 | 99.8% (active)
CC1CC1C(=O)NC(C)C12CC3CC(CC(C3)C1)C2 (stereo unspecified) | 55.2% (active)
Cc1ccc(F)cc1NC(=O)N1CCN(CCCOC(c2ccc(Cl)cc2)c2ccc(Cl)cc2)CC1 | 6.69% (inactive)
O=C(CCc1nnc(Cc2ccc(-c3ccccc3)cc2)o1)NCc1cccnc1 | inactive
O=C(CCl)Nc1nc(-c2c[nH]c3ccccc23)cs1 | -41.1% (inactive)
O=C1CCC(C(=O)N(Cc2ccc(F)cc2)c2nc(-c3ccccc3)cs2)=NN1 | 64.5% (active)

SMILES | inhibition
COc1ccc(CC(=O)Nc2cc(C)nn2-c2nc(C)c(C)c(=O)[nH]2)cc1OC | 100% (active)
Fc1cccc(-c2cnnc(N[C@@H]3C[C@H]3c3ccccc3)n2)c1 | 19.2% (inactive)
NC(COCc1ccccc1)c1csc(Nc2ccc(C(F)(F)F)cn2)n1 (stereo unspecified) | 66.5% (active)
N=c1oc2c([N+](=O)[O-])cc(N3CCCCC3)cc2cc1-c1nc2ccccc2s1 | 5.54% (inactive)
Brc1ccccc1C=Nc1ccc2c(c1)OCO2 | 94.3% (active)
Cc1ccc(CN(C)Cc2nc(-c3ccc4c(c3)OCO4)no2)o1 | 90.8% (active)
O=C(OCC(=O)N1CCCC1)c1ccc([N+](=O)[O-])o1 | 39% (inactive)
Cc1ccc(NC(=O)N(C)Cc2ccccc2F)cc1Cl | 4.94% (inactive)
CC(C)(C)OC(=O)N1CCc2cc(NC(=O)C(=O)NC3CC3)ccc21 | 74.5% (active)
CN(CC1COc2ccccc2O1)C(=O)CCl (stereo unspecified) | -21.8% (inactive)
CON(C)S(=O)(=O)c1cc(C(=O)Nc2cccc(Cl)c2Cl)ccc1Cl | 22.1% (inactive)
Cc1c(N)c(C)c([N+](=O)[O-])c(C)c1[N+](=O)[O-] | -53.9% (inactive)
Cc1ccc(Sc2ccccc2N2CCNCC2)c(C)c1 | 83.7% (active)
CCc1cc2c(=O)n(CCC(C)C)c(=S)[nH]c2s1 | -39.7% (inactive)
COC(=O)CCc1c(C)nn(-c2nc(C)c(C)c(=O)[nH]2)c1C | 101% (active)
O=[N+]([O-])c1ccccc1NCCNc1cccc2ccccc12 | 26% (inactive)
CCc1c(C)nc(-n2nc(C)cc2NC(=O)c2cccs2)[nH]c1=O | 101% (active)
CC(C)n1ncc2cc(N)cnc21 | 83.8% (active)
O=C(CSc1nnc(Cc2cccs2)n1C1CC1)N1CCOC1=O | -19.6% (inactive)
CN1CCN(S(=O)(=O)c2ccc(SCCOc3ccccc3Cl)nc2)CC1 | 90% (active)
Cc1cc2oc(NC(=O)c3ccc(=O)n(C)c3)nc2c(C)c1Cl | -2.23% (inactive)
COC(=O)C1CCCc2c1ccn2CC=C(C)C (stereo unspecified) | 27.3% (inactive)
